aSyn UTR act = Activators working through SNCA 5'UTR binding (MLPCN); alpha-synuclein 5'UTR reporter, activators screen; activity score, % (tested at 7.5 µM), hits read low; AID 1814; actives 7.1% (n = 300,000); in the data active means activity score below about -60%
Of the large screens only hits and unclear results are named; the others gave an inactive call. These entries were drawn from the full list.

O=C(N/N=C/c1ccc(OC(=O)c2ccccc2Cl)cc1)c1ccccn1	aSyn UTR act -112.2
Cc1ccc(-c2nc(-c3cccnc3)no2)cc1	aSyn UTR act -78.1
CC(C)C(OC(=O)c1ccccc1)c1nccc2ccccc12 (stereo not drawn)	aSyn UTR act -116
Cn1c(S(=O)(=O)Cc2ccc(Cl)cc2)nc2ccccc21	aSyn UTR act -65.4
Cn1cc(C(=O)N2CCc3ccccc32)cn1	aSyn UTR act -63.0
COc1cccc(-c2nc(-c3ccccn3)no2)c1	none
COc1ccc(NC(=O)c2cccc3ccccc23)cc1	aSyn UTR act -96
COc1cccc(/C=N/Nc2ncnc(Cl)c2N)c1O	none
Cn1c(/C=C/c2ccccc2)nc2ccccc2c1=O	aSyn UTR act -137
O=C(N/N=C/c1cc([N+](=O)[O-])ccc1O)c1cccc2cc[nH]c12	none
COC(=O)CCC(=O)c1oc2ccc(Br)cc2c1N	aSyn UTR act -82.7
O=C(Cn1cc(SCc2ccccc2Cl)c2ccccc21)N1CCOCC1	aSyn UTR act -163
Cc1cccc(C)c1OCc1cc(C(=O)N2CCN(c3ccc(F)cc3)CC2)no1	aSyn UTR act -72
COc1ccc(-c2nnc(SCC(=O)N3CCCC3)o2)c(OC)c1	aSyn UTR act -83
O=[N+]([O-])c1cc(C(F)(F)F)ccc1NCCOc1ccccc1	aSyn UTR act -124
Cc1ccc(-c2nc(-c3ccccc3)no2)cc1	none
Cc1cc(N2CCOCC2)nc2ccc(NC(=O)CCC(=O)N3CCCC(C)C3)cc12 (stereo not drawn)	aSyn UTR act -86.5
COc1cccc(N2CCN(C(=O)c3ccc(CS(=O)c4ccc(C)cc4)o3)CC2)c1 (stereo not drawn)	none
O=[N+]([O-])c1cc(/C=N\Nc2nc(-c3ccccc3)cs2)ccc1O	aSyn UTR act -67
Cc1ccc(N(C(=O)c2cc3ccccc3oc2=O)C2C=CS(=O)(=O)C2)cc1 (stereo not drawn)	aSyn UTR act -107
O=[N+]([O-])c1ccc(NNC(=S)Nc2ccccc2)cc1	aSyn UTR act -122.0
O=C(Nc1ccc(-n2ccc(C(F)(F)F)n2)cc1)c1cccs1	aSyn UTR act -176
COc1ccc(C(=O)C(CN2CCOCC2)c2ccccc2)cc1 (stereo not drawn)	aSyn UTR act -80.2
COc1ccccc1-c1nn2c(-c3ccco3)nnc2s1	aSyn UTR act -196
O=C(NC12CC3CC(CC(C3)C1)C2)c1ccc(-c2ccc(Br)cc2)o1	aSyn UTR act -246
Cc1cccc2sc(NNC(=O)c3ccc(S(=O)(=O)N4CCc5ccccc5C4)cc3)nc12	none
O=C(C(Cl)c1ccccc1)N1CCOCC1 (stereo not drawn)	aSyn UTR act -65
COc1ccc(C(=O)CCc2ccccc2)c(O)c1	aSyn UTR act -107
O=C(Nc1nncs1)c1ccc2c(c1)OCO2	aSyn UTR act -83
CCN(CC)c1ccc(-c2nn3c(-c4ccccc4OC)nnc3s2)cc1	none
CCc1ccc(CNc2ccc3c(c2)ncn3C(C)(C)C)cc1	aSyn UTR act -156.0
O=[N+]([O-])c1ccc(-c2ccc(/C=N/O)o2)cc1	aSyn UTR act -95.3
Clc1ccc(-c2csc(N/N=C/c3ccco3)n2)cc1	aSyn UTR act -156
COc1ccc(/C=C/c2cc(C(=O)O)c3ccccc3n2)cc1	none
Cc1ccc(C2=Nc3ccc(Br)cc3C(c3ccncc3)=NN2)cc1	aSyn UTR act -70
O=C(N/N=C/c1cn(-c2cccs2)nc1-c1ccccc1)c1ccccc1Br	aSyn UTR act -73.4
CCc1ccc(-c2cn3nc(C)c(C)nc3n2)cc1	none
Cc1ccc(NC(=O)c2cncc(Br)c2)c(O)c1	aSyn UTR act -196
CCOC(=O)c1cnn(-c2cc(Oc3ccccc3)ncn2)c1N	aSyn UTR act -101.3
Cc1ccnc(NC(=O)C2CC(=O)N(Cc3ccccc3)C2)c1 (stereo not drawn)	aSyn UTR act -111.7
O=[N+]([O-])c1ccc(N/N=C/c2cccc(O)c2)cc1	aSyn UTR act -171
COC(=O)c1ccc(NC(=O)c2ccc3c(c2)OCO3)cc1	aSyn UTR act -144
COc1ccc(NC(=O)N2CCCCC2)cc1	aSyn UTR act -65.5
O=c1cc(/C=C/c2c(F)cccc2Cl)[nH]c2ccccc12	aSyn UTR act -102.4
COc1ccc(/C(C)=N/Nc2ccc(C(=O)O)cc2)c(OC)c1	aSyn UTR act -140
COc1cccc(-c2nnc(-c3ccc(C(F)(F)F)cc3)o2)c1OC	aSyn UTR act -125
C(=N\Nc1nccc(-c2cccnc2)n1)/c1ccccc1	aSyn UTR act -108
COc1ccc(C(=O)Nc2ccc3c(c2)OCCO3)cc1Br	aSyn UTR act -255
O=C(COc1ccc2ccc(=O)oc2c1)Nc1nccs1	aSyn UTR act -84.7
Cc1cccc(C)c1Nc1nnc(SCc2nc3ccccc3s2)s1	aSyn UTR act -85.4
CC(=O)c1cnc2nc(SCc3ccccc3)nn2c1C	aSyn UTR act -157
C1CCN=C(Nc2nc3c(s2)CCCC3)CC1	aSyn UTR act -139
COc1ccc(C(=O)C(CN2CCCC2)c2ccccc2)cc1 (stereo not drawn)	aSyn UTR act -112.5
O=C(N/N=C/c1ccccc1[N+](=O)[O-])c1cccs1	aSyn UTR act -125.3
COc1ccccc1CN=C1Nc2ccccc2CS1	aSyn UTR act -148.9
c1ccc(CN2CCC(Nc3nc(-c4ccccc4)nc4ccccc34)CC2)cc1	none
Cc1ccc2[nH]c3c(N4CCOCC4)ncnc3c2c1	aSyn UTR act -72
Cc1ccc(SCc2cn3ccccc3n2)cc1	aSyn UTR act -97
